Measured values from PubChem BioAssay AID2330 (Broad Institute, 2010).
The campaign covered roughly 37,000 compounds. About 2,800 (7.6%) were called active. Roughly 1% stayed inconclusive and do not appear here. This excerpt belongs to a sample that is enriched for actives. Unmarked numbers belong to inactive results. No stated cut-off is given here; in the data, active means inhibition above about 80%; inconclusive means no clear call, values can overlap the other calls; inactive means below that.

Assay: NOMO-1 AML cell viability reduction, primary screen, STK33 inhibitor project, CellTiter-Glo luminescence (AID 2330)
Settings: NOMO-1 AML viability, 72 h, hits give high values, concentration not given here

| SMILES | inhibition |
| --- | --- |
| C[C@@H]1O[C@@H](O[C@H]2[C@@H](Oc3cc(O)c4c(c3)O[C@H](c3ccc(O)cc3)CC4=O)O[C@H](CO)[C@@H](O)[C@@H]2O)[C@H](O)[C@H](O)[C@H]1O | -11.7% |
| COc1ccc(S(=O)(=O)Nc2ccc3c(c2)C(=O)N([C@@H](C)CO)C[C@@H](C)[C@H](CN(C)S(=O)(=O)c2cccs2)O3)cc1 | -10.4% |
| C[C@H]1CN([C@@H](C)CO)C(=O)Cc2cc(N(C)C)ccc2O[C@@H]1CN(C)Cc1ccc(-c2ccccc2)cc1 | 65.8% |
| CCC/C=C/C=C/C1CC(O)C(O)C1C(=O)O (stereo not given) | 4.09% |
| COc1ccccc1NC(=O)CSc1nc2cc3ccccc3cc2[nH]1 | 108% (active) |
| O=C1c2ccccc2C(=O)C1c1cc(=O)[nH]c2c1ccc1ccccc12 | 11.8% |
| C[C@@H]1CN([C@@H](C)CO)C(=O)c2cc(NC(=O)Nc3ccccc3)ccc2O[C@H]1CN(C)S(=O)(=O)c1ccccc1 | -0.0629% |
| O=C(NCCN1CCCCC1)Nc1cccc(Cl)c1 | 6.03% |
| COc1ccc(N(C(C)C(=O)Nc2cccc(Br)c2)S(C)(=O)=O)cc1 (stereo not given) | -13.9% |
| COc1cc(NC(=O)COc2ccc(Cl)cc2C)c(OC)cc1Cl | -5.6% |
| C[C@H](CO)N1C[C@H](C)[C@H](CN(C)CC2CCCCC2)Oc2ccc(NC(=O)CCCCCC(=O)Nc3ccccc3N)cc2CC1=O | 141% (active) |
| C[C@H](CO)N1C[C@H](C)[C@H](CN(C)Cc2ccc(C(=O)Nc3ccccc3N)cc2)Oc2ccc(NC(=O)Nc3ccccc3)cc2CC1=O | 141% (active) |
| C[C@@H]1CN([C@@H](C)CO)C(=O)c2cccc(NC(=O)Nc3ccc(F)cc3)c2O[C@@H]1CN(C)C(=O)Nc1ccccc1 | 35.8% |
| C[C@@H]1CN([C@H](C)CO)C(=O)Cc2cc(NS(=O)(=O)c3ccc(Cl)cc3)ccc2O[C@@H]1CN(C)S(=O)(=O)c1ccc(Cl)cc1 | 19.9% |
| Cc1ccc(S(=O)(=O)Nc2ccc3c(c2)C(=O)N([C@@H](C)CO)C[C@@H](C)[C@H](CN(C)Cc2ccc(C(F)(F)F)cc2)O3)cc1 | 118% (active) |
| C[C@@H]1CN([C@H](C)CO)C(=O)c2cc(NC(=O)Nc3ccc4c(c3)OCO4)ccc2O[C@@H]1CN(C)C(=O)Nc1ccc(F)cc1 | 33.1% |
| O=C(NCc1cccnc1)c1cnn2c(C(F)F)cc(-c3ccccc3)nc12 | 11% |
| O=c1n(Cc2ccccc2)c2ccccc2n1Cc1ccccc1 | 23% |
| C[C@H](CO)N1C[C@H](C)[C@H](CN(C)Cc2ccc(Oc3ccccc3)cc2)Oc2c(NC(=O)CCCCCC(=O)Nc3ccccc3N)cccc2C1=O | 139% (active) |
| Cc1ccc(N(C(C)C(=O)Nc2ccc(F)c(Cl)c2)S(C)(=O)=O)cc1C (stereo not given) | 32.7% |

| SMILES | inhibition |
| --- | --- |
| COc1cc2c(cc1NC(=O)CN(C)S(=O)(=O)c1ccc(Br)cc1)oc1ccccc12 | -7.24% |
| C[C@@H]1CN([C@H](C)CO)C(=O)Cc2cc(NC(=O)CCN3CCOCC3)ccc2O[C@@H]1CN(C)S(C)(=O)=O | 5.67% |
| C[C@@H]1CN([C@H](C)CO)C(=O)Cc2cc(NC(=O)NC3CCCCC3)ccc2O[C@H]1CN(C)Cc1ccc(Cl)c(Cl)c1 | 20.7% |
| C[C@H](CO)N1C[C@H](C)[C@H](CN(C)C)Oc2ccc(NC(=O)Nc3ccc(F)cc3)cc2CC1=O | -3.06% |
| C[C@@H]1CN([C@H](C)CO)C(=O)c2cc(NS(=O)(=O)c3ccc(F)cc3)ccc2O[C@@H]1CN(C)C(=O)Nc1cccc2ccccc12 | 15.5% |
| COc1ccc(NC(=O)N(C)C[C@@H]2OCCCC[C@@H](C)Oc3ccc(NC(=O)NC4CCCCC4)cc3C(=O)N([C@H](C)CO)C[C@@H]2C)cc1 | -2.15% |
| COC(=O)c1c(NC(=O)COc2ccc(C(C)C)c(C)c2)sc2c1CCC2 | -13.1% |
| Cc1noc(C)c1S(=O)(=O)Nc1cccc2c1O[C@H](CN(C)Cc1ccc(C(F)(F)F)cc1)[C@H](C)CN([C@@H](C)CO)C2=O | 11.5% |
| CC(C)NC(=O)Nc1ccc2c(c1)C(=O)N([C@@H](C)CO)C[C@@H](C)[C@H](CN(C)Cc1ccc(-c3ccccc3)cc1)O2 | 36.3% |
| O=C(Nc1ccc(OCc2ccccc2)cc1)OCC1CN(Cc2ccccc2)CCO1 (stereo not given) | 113% (active) |
| C[C@@H]1CN([C@@H](C)CO)C(=O)c2cccc(NC(=O)c3ccncc3)c2O[C@@H]1CN(C)CC1CC1 | 4.97% |
| Cc1cc(=O)oc2cc(OC(C)C(=O)Nc3ccc(Cl)c(C(F)(F)F)c3)ccc12 (stereo not given) | 4.93% |
| C[C@H](CO)N1C[C@H](C)[C@H](CN(C)Cc2ccc(C(F)(F)F)cc2)Oc2ccc(NS(C)(=O)=O)cc2C1=O | 3.14% |
| CCN1CCN(S(=O)(=O)c2cc(OCC(N)=O)c(C)cc2Cl)CC1 | 12.8% |
| C[C@@H]1CN([C@H](C)CO)C(=O)c2cccc(NS(=O)(=O)c3ccc(Cl)cc3)c2O[C@@H]1CN(C)Cc1ccc(Cl)c(Cl)c1 | 33.7% |
| C[C@H](CO)N1C[C@H](C)[C@@H](CN(C)Cc2ccccc2)Oc2ccc(NC(=O)Nc3ccc4c(c3)OCO4)cc2C1=O | 1.03% |
| Cc1noc(C)c1S(=O)(=O)Nc1ccc2c(c1)CC(=O)N([C@H](C)CO)C[C@@H](C)[C@@H](CN(C)Cc1ccc(C(=O)O)cc1)O2 | -16.8% |
| CC(=O)c1cccc(NC(=O)CN(C)S(=O)(=O)c2ccc3ccccc3c2)c1 | 19.7% |
| C=CC(C)(O)CCC1(C)C2=C(C(OC(C)=O)C(OC(C)=O)C1C)C(C)(C)CCC2 (stereo not given) | 115% (active) |
| C[C@@H]1CN([C@@H](C)CO)C(=O)c2cccc(N(C)C)c2O[C@H]1CN(C)S(=O)(=O)c1cccs1 | 22.8% |
